Pf growth 48h: Primary qHTS for delayed death inhibitors of the malarial parasite plastid, 48 hour incubation; AID 504832, 2011; P. falciparum luciferase growth in erythrocytes, 48 h; Potency, µM (series often up to 28.7 µM), for inactives: top-dose activity change, negative = inhibition, actives largely listed as inhibitors; hit rate 5.9% among 310,000; note: potency is the fitted concentration of half-maximal effect; % is set by controls: 0 for no effect and ±100 for the full control effect
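Cell-based growth assay: transgenic P. falciparum expressing firefly luciferase, cultured in red cells within RPMI 1640 containing 0.5% w/v Albumax, 24 mM bicarbonate and gentamycin. A drop in luciferase activity indicates inhibition.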
Shiga inhibitor: A qHTS for Small Molecule Inhibitors of Shiga Toxin | Vero cells, Shiga toxin protein synthesis inhibition reporter | hit rate 9.2% among 290,000 | inhibition, % at 38.7 µM; in the data active = inhibition mostly above about 28%, no sharp cut-off; inactive = mostly below about 43%; note: 0% is about no effect
LASV entry inh: qHTS for Inhibitors of binding or entry into cells for Lassa Virus. Lassa virus pseudotype entry inhibition, cell reporter. Potency, µM (top dose mostly 37.9 µM), inactives show at the highest dose activity change, negative = inhibition, actives largely listed as inhibitors. hit rate 1.2% among 300,000. AID 540256, 2011; calls by dose curve; tested in HEK293 cells; note: potency is the fitted concentration of half-maximal effect; % is set by controls: 0 for no effect and ±100 for the full control effect; nearly all actives have a fitted effect of over 50% in size
CHX counter: Cycloheximide Counterscreen for Small Molecule Inhibitors of Shiga Toxin; cell reporter, cycloheximide protein synthesis inhibition counterscreen; max response, %; hit rate 12% among 300,000; AID 2314, 2010; in the data active = max response mostly above about 13%, no sharp cut-off; inactive = mostly below about 14%; note: read at 38.3 µM for the half of the compounds with a filed dose; 0% is about no effect
Pf growth 96h: Primary qHTS for delayed death inhibitors of the malarial parasite plastid, 96 hour incubation | AID 504834, 2011 | Potency, µM (series often up to 28.7 µM), inactives show at the top dose activity change, negative = inhibition, usual class: inhibitors | hit rate 6.9% among 320,000 | P. falciparum luciferase reporter growth, 96 h; note: potency is the fitted concentration of half-maximal effect; % is set by controls: 0 for no effect and ±100 for the full control effect
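Delayed-death screen, second-generation endpoint: infected erythrocytes, 2% hematocrit, 0.05% parasitemia final; 96 hours at 37 C, 5% CO2; luciferase detection reagent; luminescence decrease equals reduced growth.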
Marburg entry inh: qHTS for inhibitors of binding or entry into cells for Marburg Virus. Potency, µM (top dose mostly 37.8 µM), for the others: top-dose activity change, negative = inhibition, actives largely listed as inhibitors. hit rate 1.8% among 300,000. AID 540276, 2011. Marburg virus pseudotyped entry inhibition, cell reporter; calls by dose curve; tested in HEK293 cells; note: potency is the fitted concentration of half-maximal effect; % is set by controls: 0 for no effect and ±100 for the full control effect
Starred values were filed as active, the others as inactive; i = inactive; ? = inconclusive; / = not tested or not shown; + = active, no number; [ ] = another dose, or the depositor's remark. The list is not random: actives were taken first. Their share in the collection is about 19%. Unless noted, calls come from the whole dose curve; as a rule, active = well fitted inhibition curve with a large enough effect; inconclusive = small, poorly fitted or top-dose-only effect, or another doubt; inactive = no such curve, though single readings can be large or run the other way.

SMILES	Pf growth 48h	Shiga inhibitor	LASV entry inh	CHX counter	Pf growth 96h	Marburg entry inh
Cc1nc2cc(C(F)(F)F)ccc2n1C1CCN(CC(=O)N2CCCC2)CC1	?	-5	5%	-2	40%	-12%
C=CCn1c(SCCN2C(=O)c3ccccc3C2=O)nc2scc(-c3ccccc3)c2c1=O	?	-16	1%	-1	-17%	2%
CSc1nnc(-c2sccc2-n2cccc2)o1	?	-6	1%[46.1 µM]	1	?	12%[46.1 µM]
COc1ccc(C(=O)Nc2ccc(NC(=O)c3cccs3)cn2)cc1	38%	43	-2%[46.1 µM]	20*	-13%	6%[46.1 µM]
Cc1cc(Nc2ccc(Br)cc2)n2nc(C)nc2n1	2.3µM*	-7	/	-2	?	/
COc1ccc(CNC(=O)CC2C(=O)NCCN2C2Cc3ccccc3C2)cc1 (stereo unspecified)	-17%	2	?	-5	1%	6%
CCOc1ccc(-n2c(-c3ccc(Cl)cc3)c[n+]3c2SCC3)cc1	13µM*	14	-9%[46.1 µM]	1	0.046µM*	?
COc1ccc(CC(=O)N2CCc3ccccc32)cc1	127%	80*	-29%	31*	-23%	?
Cc1ccc(C(=O)NCC(=O)NC23CC4CC(CC(C4)C2)C3)cc1	73%	69*	/	37*	71%	/
COc1ccc(C2Cc3ccccc3C(=O)O2)cc1 (stereo unspecified)	26%	+	0%	19	-13%	-17%
CCCC1OC2CC3C4CCC5=CC(=O)C=CC5(C)C4C(O)CC3(C)C2(C(=O)CO)O1 (stereo unspecified)	/	-3	/	-2	/	/
COCCN(CC(=O)Nc1cccc(C)c1C)C(=O)c1cc(-c2ccncc2)nc2ccccc12	10µM*	/	/	/	8.3µM*	/
Cc1ccc(C(=O)Nc2ccccc2C(=O)NC(C(=O)O)C(C)C)cc1 (stereo unspecified)	12µM*	48*	0%	21	?	30%
CCCCC[n+]1ccn(-c2nc3ccccc3nc2[N-]S(=O)(=O)c2ccc(C)cc2)c1	-16%	-19	1%	2	?	-12%
OC(CN1CCOCC1)c1ccc(F)cc1 (stereo unspecified)	6%	-14	/	-8	0%	/
Cc1ccc(S(=O)(=O)N2CCN(C(=O)COC(=O)C3(C)CC3(Cl)Cl)CC2)c(C)c1 (stereo unspecified)	10µM*	/	/	/	?	/
O=C(NC1CCCCC1)c1csnn1	/	/	?	/	/	26%
O=C(NC1CCCc2ccccc21)c1n[nH]c(=O)c2ccccc12 (stereo unspecified)	?	-9	-6%	-3	?	-23%[46.1 µM]
Nc1c(C(=O)Nc2ccccc2)sc2nc(-c3ccco3)ccc12	16%	95*	?	27*	15%	?
Cc1ccc(-c2cc3nc(-c4ccccc4)cc(N)n3n2)cc1	?	82*	12%	38*	-45%	-17%[46.1 µM]
COC(=O)c1c(SCC(=O)NC2CCCCC2)[nH]c2ccccc2c1=O	26%	-2	/	-1	?	/
O=C1NCC(COc2ccc([N+](=O)[O-])cc2)O1 (stereo unspecified)	27%	-7	/	2	22%	/
Clc1ccccc1-c1nc(-c2ccncc2)no1	136%	97*	-3%[46.1 µM]	26*	166%	?
Cc1ccc(NC2CCCN(C(=O)CSc3ccncc3)C2)cc1C (stereo unspecified)	-25%	-18	-3%[46.1 µM]	-2	13µM*	11%[46.1 µM]
CCNC(=S)Nc1cc2oc3ccccc3c2cc1OC	15%	-2	-20%[46.1 µM]	3	-2%	-17%[46.1 µM]
SMILES	Pf growth 48h	Shiga inhibitor	LASV entry inh	CHX counter	Pf growth 96h	Marburg entry inh
COc1ccc(S(=O)(=O)N2CCCCC2)cc1NC(=O)c1ccc(Cl)nc1	15µM*	/	-3%	/	?	10%
COc1ccc(N/N=C(/Oc2ccc([N+](=O)[O-])cc2)C(C)=O)cc1	?	-1	0%	6	12µM*	-28%
Fc1ccc(CSc2ccc(-c3cccs3)nn2)cc1	113%	38	?	30*	84%	?
Nc1c(Cl)ncnc1N/N=C/c1cccc(O)c1	51%	50*	/	26*	2%	/
Cc1ccc(NC(=O)N(Cc2ccc3c(c2)OCO3)C2CCN(Cc3ccccc3)CC2)cc1Cl	/	/	11µM*	/	/	/
O=C(NC(c1ccccc1)c1cc(Cl)c2cccnc2c1O)c1cccnc1 (stereo unspecified)	0.66µM*	-2	-14%	-1	9%	-23%
COc1cc(C(=O)O/N=C(\N)c2ccccn2)cc(OC)c1OC	?	66*	/	34*	?	/
Brc1ccc(-c2csc(N/N=C/c3ccco3)n2)cc1	?	71*	-7%[46.1 µM]	40*	?	?
COc1ccc(Cc2nc(-c3ccc(Br)cc3)no2)cc1	38%	31*	12%	29*	21%	-7%
CC12CCC(O)CC1CCC1C2CCC2(C)C(C3=CC(=O)OC3)C(O)CC12O (stereo unspecified)	/	/	3.2µM*	/	/	0.63µM*
Clc1ccccc1-c1nnc(-c2cccs2)o1	i	89*	?	41*	147%	?
CCCn1c(SCC(=O)Nc2ccc3c(c2)OCO3)nc2c1c(=O)n(C)c(=O)n2C	1%	-23	-4%	0	10µM*	?
Cc1noc(C)c1S(=O)(=O)N1Cc2ccccc2CC1C(=O)N(C)C (stereo unspecified)	4%	2	/	8	22%	/
CCc1c(C)nc(N)nc1N1N=C1SCC#N	/	-15	-4%	-8	-8%	11%
Cc1ccc(OCCCC(=O)Nc2ccccc2C(F)(F)F)cc1	8%	-7	13%	-1	-14%	0%[46.1 µM]
Cc1ccc(C(=O)N2CCN(c3ccc(Cl)cc3)CC2)cc1	14%	-12	16%	-1	19%	-3%
Cc1ccccc1NC(=O)C1Cc2ccccc2C(=O)O1 (stereo unspecified)	0%	17	3%	14*	57%	3%
O=C(c1ccc(Cl)cc1Cl)n1nnc2ccccc21	/	-3	/	2	/	/
COc1ccc(-c2cccc(NC(=O)c3cccs3)c2)nn1	9.3µM*	/	-24%	/	7.4µM*	2%
COc1ccc(-c2[nH]c(-c3ccc(C)cc3)nc2SCC(=O)NCc2ccco2)cc1OC	/	2	/	4	26%	-6%
O=C(/C=C/c1cccnc1)c1ccc(O)cc1	?	8	18%[46.1 µM]	13*	-9%	?
O=C(NCc1cccnc1)c1cccc(NC(=O)c2ccco2)c1	13%	1	-25%	-4	/	-22%
CC(C)CCNC(=O)CCCn1c(=O)c2cccn2c2ccccc21	/	/	-25%[46.1 µM]	/	/	/
COc1ccc(CN(C)CC(O)COc2ccc(C(=O)c3ccccc3)cc2)c(OC)c1OC (stereo unspecified)	?	-3	?	-3	?	?

Compound activity deposited in PubChem BioAssay by National Center for Advancing Translational Sciences (NCATS).
